# Only some compounds are listed: those with a hit (about 2.4% of all), similar ones and a draw of the others.
# D2 PAM-1 – positive allosteric modulators of human D2 dopamine receptor; potentiation, % at 10 µM; P14416; AID 485347; HEK293 T-REx D2, calcium flux, EC20 dopamine potentiation; 0.34% of 340,000 active;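 active = potentiation over 3 SD above the plate norm, cut at about 30% in these data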; also: 0% is about no effect
# Target sequence (P14416 whole entry, looked up): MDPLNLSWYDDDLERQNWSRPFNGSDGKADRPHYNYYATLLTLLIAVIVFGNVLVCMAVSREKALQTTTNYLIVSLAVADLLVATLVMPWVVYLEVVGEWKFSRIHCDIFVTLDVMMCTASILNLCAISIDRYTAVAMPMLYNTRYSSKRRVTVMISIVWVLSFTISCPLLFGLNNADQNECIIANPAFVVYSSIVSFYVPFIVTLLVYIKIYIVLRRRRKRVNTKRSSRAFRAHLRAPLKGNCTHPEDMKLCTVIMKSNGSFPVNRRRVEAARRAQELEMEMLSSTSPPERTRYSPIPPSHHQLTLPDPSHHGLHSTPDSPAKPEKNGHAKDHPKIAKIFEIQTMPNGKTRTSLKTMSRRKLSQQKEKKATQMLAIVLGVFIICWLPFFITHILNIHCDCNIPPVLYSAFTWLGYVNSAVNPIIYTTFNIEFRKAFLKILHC
#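 Using a no-wash calcium dye in inducible, force-coupled HEK293 Trex cells expressing D2, we tracked fluorescence each second for 180 s after compound, then for 180 s after EC20 dopamine to detect augmented signalling.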
# D2 antag – antagonists of human D2 dopamine receptor; P14416; HEK293 TREx D2 cells, calcium flux, dopamine EC80; inhibition, % at 10 µM; 2% of 340,000 active; in the data active = inhibition above about 30%; inactive = below that, where a call was filed; also: 0% is about no effect
#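 Cells plated overnight at 30 C with tetracycline; no-wash calcium dye, 30–90 min RT; 10 s baseline; compound pinned; 180 s read; EC80 dopamine added; another 180 s read.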
# D2 ag-1 – agonists of human D2 dopamine receptor | AID 485358 | P14416 | activation, % at 2 µM | HEK293 T-REx D2 cells, calcium flux agonist mode | 0.53% of 340,000 active;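 active = activation over 3 SD above normal in the single-dose calcium agonist read, cut at about 30% in these data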; also: 0% is about no effect
#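 Agonism scored from kinetic calcium signal (1 read/sec, 180 s) following compound pin transfer, after a 10 s baseline. Cells: HEK293 Trex line expressing inducible D2 receptor coupled to calcium, dye-loaded after overnight culture at 30 C.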
# D2 ag-2 – activates the human D2 dopamine receptor; P14416; DiscoveRx PathHunter D2 beta-arrestin, luminescence, 90 min; 100% = 57 uM dopamine signal; activation, % (no concentration beside the values); 0.084% of 360,000 active; AID 624465; in the data active = activation above about 40%; inconclusive = between about 15% and that limit
#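 DiscoveRx PathHunter D2 beta-arrestin cells (2,100/well) attached overnight, then compound-stimulated 90 min at 37 C in HBSS/10 mM HEPES/0.1% Tween-20 buffer; beta-galactosidase complementation read by luminescence after 1 h at ambient temperature. Dopamine 57 uM final (EC100) as control.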
# D2 PAM-2 – positive allosteric modulators of human D2 dopamine receptor. P14416. DiscoveRx D2 beta-arrestin cells, luminescence, 90 min; 100% = 57 uM dopamine signal. potentiation, % (concentration not given with the values). 0.23% of 360,000 active; in the data active = potentiation above about 50%; inconclusive = mostly about 30% to 49%
#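 D2 cells co-treated with compound plus 50 nM dopamine (EC20) for 90 min at 37 deg C to detect potentiation. Beta-arrestin recruitment was read as enzyme-fragment luminescence after 1 h at ambient temperature. Full response was set by 57 uM dopamine.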
# The depositor's hits bear a star; ? = inconclusive; / = no result shown.
SMILES,D2 PAM-1,D2 antag,D2 ag-1,D2 ag-2,D2 PAM-2
Cc1ccc(N(C)C(CNS(=O)(=O)c2ccccc2)c2ccccc2)cc1 (stereo not given),4.4,/,1.1,/,/
CCOC(=O)C1(CCc2ccccc2)CCN(Cc2cccc3nccnc23)CC1,-24.3,65.3*,-1.4,-4.3,-6.6
O=C(NCc1ccccc1)c1cc(-c2cccs2)on1,/,/,/,-0.3,-10.2
CC(=O)Oc1ccccc1N(C(C)=O)S(=O)(=O)c1ccc2ccccc2c1,-0.4,-12.2,0.9,-1.5,-6.4
Cc1nn(CC(=O)NCCCc2ccccc2)c(=O)c2cc3occc3n12,-12.0,32.4*,0.0,2.7,-6.9
CSc1nc(C)cc(/C=C\c2ccccc2)c1C#N,41.4*,-8.1,-0.7,-4.5,-14.5
O=C1CC(c2ccccc2)CC(=NCCO)/C1=C(\O)CCCN1C(=O)c2ccccc2C1=O (stereo not given),50.9*,2.4,-0.2,1.5,-0.4
Cc1ccc2c(c1Br)/C(=N/N1C(=O)c3ccccc3C1=O)C(=O)N2,24.8,15.9,1.2,-17.7,-51.6
COCCNC(=S)N(CCc1c(C)[nH]c2ccc(C)cc12)Cc1cc(OC)c(OC)c(OC)c1,4.2,31.3*,-0.1,4.3,4.0
CC(=O)c1ccc(OCC(O)CN2CCN(S(=O)(=O)c3c(C)cc(C)cc3C)CC2)cc1 (stereo not given),1.8,-0.2,0.7,1.0,-6.3
C=CCn1c(CCNC(=O)c2cccs2)nnc1SCC(=O)Nc1cccc(C(C)=O)c1,7.3,33.9*,-0.4,-1.2,-20.9
O=C(O)Cc1ccc(-n2cccc2)cc1,0.5,37.1*,-0.5,-0.1,-5.6
CC(=O)Nc1ccc(C(=O)N2CCCC2)cc1,32.2*,1.4,-0.2,-1.2,-21.7
COCCCn1c(SCC(=O)c2c(N)n(C3CC3)c(=O)[nH]c2=O)nnc1-c1ccccc1Cl,/,/,/,-2.2,-5.5
COc1cc(NC(=S)N2CCN(c3ccccn3)CC2)c(OC)cc1Cl,-8.5,12.1,34.2*,7.3,-3.5
CCc1c(O)nc(SCC(=O)N(CC)CC)[nH]c1=O,-0.3,34.1*,-0.7,-1.6,2.8
CCOC(=O)C1(CCOc2ccccc2)CCN(Cc2ccc(C)o2)CC1,-17.4,42.2*,-1.3,-0.9,-19.2
N#CC1(NC(=O)COC(=O)c2nc(Cl)c(Cl)c(N)c2Cl)CCCCC1,-14.8,-5.1,30.6*,5.9,-8.4
Cc1cc2ncn(/N=C/c3cccnc3)c2cc1C,0.3,-2.5,-0.1,-2.0,-23.4
O=C(c1ccc2c3c(cccc13)CC2)C1CCCN(Cc2ccccn2)C1 (stereo not given),-17.8,36.7*,-0.4,-1.6,-6.6
COc1cccc(Cn2c(=O)n(-c3ccc(C)c(F)c3)c(=O)c3sc4ccccc4c32)c1,8.5,/,0.2,/,/
COC(=O)NC(=S)Nc1ccc(Oc2ccc(Cl)cc2Cl)c(Cl)c1,36.3*,/,/,-1.3,-6.9
COc1ccc(-n2nnnc2C2CCN(S(=O)(=O)c3ccc(C)cc3)CC2)cc1,-3.3,/,-0.4,/,/
COC(=O)C1=CO[C@@H](C)[C@H]2CN3CCc4c([nH]c5ccccc45)[C@@H]3C[C@H]12,-22.7,71.1*,0.0,-7.0,-37.1
COc1cc(/C=C2/C(=N)N3C(SC)=NSC3=NC2=O)ccc1OC(=O)c1ccco1,-9.8,-5.3,0.3,-7.2,-8.1
SMILES,D2 PAM-1,D2 antag,D2 ag-1,D2 ag-2,D2 PAM-2
Cc1ccc(C(=O)NNC2=Nc3cccc4cccc2c34)cc1,-24.8,70.8*,-0.3,-3.5,-25.0
CCOc1cc(C#N)c(NC(=O)Cn2nnc(-c3ccc(C)cc3)n2)cc1OCC,8.7,/,-0.3,/,/
CC1=CC2=NC(=O)/C(=C/c3coc4ccc(Cl)cc4c3=O)C(=N)N2O1,-3.9,2.5,64.1*,1.1,0.0
O=C(Nc1ccc(C(=O)N2CCN(c3cccc(Cl)c3)CC2)cc1)c1nsc2ccccc12,-7.2,/,0.8,/,/
Cc1ccc(C)c(N2CCN(CCCNC(=O)Cn3cccc3C(=O)c3ccccc3)CC2)c1,-46.4,41.0*,0.5,-1.9,-26.1
CCC1CN(C(=O)N2CCC(C(=O)O)CC2)c2cc(C)ccc2O1 (stereo not given),11.5,/,0.7,/,/
CSCCC(NC(=O)c1ccco1)C(=O)N1CCCCCCC1 (stereo not given),19.6,-15.8,0.3,-2.5,2.4
O=C(CSc1nc2sc3c(c2c(=O)n1-c1ccccc1)CCCC3)NCc1ccco1,-10.0,-1.1,1.5,1.9,-6.1
CCn1cc(/C=N/NC(=O)c2cc3c(ccc4ccccc43)o2)c2ccccc21,35.2*,-4.9,0.1,0.3,?
Cc1cc(C)n2nc(C(=O)NCCc3ccccc3)nc2n1,9.7,-2.4,0.7,3.4,-2.6
CCN(CC)CCN(C(=O)c1ccc2c(c1)CCCC2)c1nc2c(C)cccc2s1,-14.4,60.1*,1.0,6.6,-16.0
Cn1c(Cn2c(=O)sc3ccccc32)nnc1SCC(=O)NCc1ccco1,-9.8,12.2,0.6,-7.4,-0.7
c1ccc2c(c1)OC(CCCN1CCCCC1)c1ccccc1S2 (stereo not given),-27.7,87.0*,1.1,-4.8,-30.8
Cc1cc(Nc2ccc(Cl)cc2)n2ncnc2n1,5.3,-2.6,0.4,-1.9,-3.6
CC(=O)Nc1nonc1-c1nnc(SCC(=O)N(C)c2ccccc2)n1C,14.4,/,-1.8,/,/
CCN1CCN(C(=O)c2ccc3c(c2)N(Cc2ccc(Cl)cc2)C(=O)c2ccccc2S3(=O)=O)CC1,-23.0,/,/,/,/
COc1ccc(NC(=O)COc2ccc(C(=O)NC3CCCc4ccccc43)cc2OC)cc1 (stereo not given),35.9*,-2.2,-1.5,-0.7,3.4
CCN(C(=O)c1nn(-c2ccc(OC)cc2)c(=O)c2c1c1ccccc1n2C)c1ccc(OC)cc1,-17.0,19.7,-0.4,2.7,-7.8
Cc1ccccc1-c1nc(C(N)=O)c2c(n1)n(-c1ccc3c(c1)OCO3)c(=O)n2C,-0.6,/,0.2,/,/
Cc1ccc(NC(=O)C2CCCN(c3ncnc4c3nc3n4CCCCC3)C2)c(Br)c1 (stereo not given),-7.7,/,-0.3,/,/
COc1ccc(OC)c(NC(=O)NC2CCCCCCC2)c1,-16.9,10.0,0.3,14.8,-41.1
CC(=C/c1ccc(C(C)C)cc1)/C=N/NC(=O)c1ccncc1,4.4,36.1*,-5.0,3.9,2.0
CN(CC(=O)Nc1cccc(C#N)c1)Cc1ccc(Cl)cc1,-11.4,68.3*,-0.5,2.6,-30.8
O=C(Cc1ccccc1)NCC1COc2ccccc2O1 (stereo not given),/,/,/,-0.9,-17.0
Cc1oc(-c2ccc(F)cc2F)nc1CN1CCN(C(=O)c2ccco2)CC1,/,/,/,-0.3,-11.1
CC(=O)Nc1ccc(Oc2sc(C(=O)c3ccccc3)c(N)c2C#N)cc1,-5.0,31.5*,0.2,-3.0,-9.7
S=C(NCc1ccc2c(c1)OCO2)NC1CCN(Cc2ccccc2)CC1,-45.5,103.0*,2.5,-1.8,-10.0
O=C(NCC(=O)N1CCN(Cc2ccccc2)CC1)c1cccs1,/,/,/,7.4,-1.2
O=C(NC1CCN(Cc2cccc([N+](=O)[O-])c2)CC1)c1ccccc1,-26.4,74.3*,-2.5,4.0,-15.4
CN1CCN(c2nc3c(c(=O)n(C)c(=O)n3C)n2Cc2ccc(Cl)cc2)CC1,-6.1,-6.0,0.5,-0.6,-4.8
